# Experimental data: the supplement of paper PMC7556523
# Test system: Sporothrix schenckii ATCC 32286
# Assay: growth inhibition relative to untreated control; higher = more growth inhibition (more antifungal activity), active = 80 or more; extreme values may be limits of the assay
# Conditions: 1 µM; 48 h
# Method in brief: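 Before testing, the reference isolates were kept in brain heart infusion broth with 2% glucose at 36°C for 7 days to give yeast-form cells. These cells, at 1 x 10^5 CFU/ml, received library compounds at a final 1 μM and were held 48 h at 35°C in 5% CO2. Growth was checked by eye under an inverted light microscope and quantified spectrophotometrically in quadruplicate, and the value is percent growth inhibition versus untreated cells.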
row,SMILES,growth inhibition
1,Cc1nn(C)cc1C(C)Nc1nncc(-c2ccc(C(F)(F)F)cc2)n1 (stereo not drawn),4.75% (inactive)
2,O=C(Nc1c(O)cccc1-c1nc2c(C(=O)O)cccc2o1)c1cc(-c2ccccc2)on1,3.75% (inactive)
3,CC(Oc1ccccc1)C(=O)Nc1nc(-c2ccccn2)cs1 (stereo not drawn),0% (inactive)
4,CN1CCC(c2cc(-c3ccncc3)c(-c3ccc(F)cc3)[nH]2)CC1,10% (inactive)
5,COc1ccc(-c2nn(C(C)C)c3ncnc(N)c23)cc1OC,14.2% (inactive)
6,CC(C)c1ncc(-c2ccncc2)c([C@H]2CC[C@H](CNC(=O)c3cccnc3)CC2)n1,8.25% (inactive)
7,COc1ccc(-c2cnc3ccc(NCc4ccc(S(N)(=O)=O)cc4)nn23)cn1,18.2% (inactive)
8,N=C(N)c1ccc(-c2cc(-c3ccccc3)on2)cc1,10.5% (inactive)
9,CC(C)C(NC(=O)Cc1cccc2ccccc12)C(=O)Nc1cccc(C#N)c1 (stereo not drawn),9.25% (inactive)
10,Cc1ccc(Oc2ccc(NC(=O)CNc3ccccc3N3CCCC3=O)cc2)cc1,0% (inactive)
11,Cc1cnc(N2CCN[C@@H](Cc3ccccc3)C2)nc1Oc1ccc(-n2ccnc2)cc1,6.5% (inactive)
12,O=C(Nc1cccnc1)c1c(O)c2cccc3c2n(c1=O)CC3,11.2% (inactive)
13,O=C(Nc1nnc(-c2ccc(Cl)cc2)o1)c1cccc(C(F)(F)F)c1,85.5% (active)
14,CC1CCCCN1C(=O)NCCc1coc(-c2ccc(F)cc2)n1 (stereo not drawn),0% (inactive)
15,CC(C(=O)N1CCCC1)N1CCN(S(=O)(=O)c2ccc(C(C)(C)C)cc2)CC1 (stereo not drawn),7% (inactive)
16,Cn1ncc2c(N3CCOCC3)nc(NCCc3c[nH]c4ccccc34)nc21,0% (inactive)
17,NCC(c1cccs1)S(=O)(=O)c1ccccc1 (stereo not drawn),0% (inactive)
18,CNCCC(Oc1ccc(C(F)(F)F)cc1)c1ccccc1 (stereo not drawn),2% (inactive)
19,COc1cc(C2=NCCN2)ccc1-c1cn(-c2cccc(C3=NCCN3)c2)nn1,1.25% (inactive)

row,SMILES,growth inhibition
1,N=C(N)Nc1ccc(-c2ccc(-c3ccc(N=C(N)N)c(Cl)c3)o2)cc1Cl,0% (inactive)
2,COc1ccccc1C(C)NCC(=O)Nc1cc(C(F)(F)F)ccc1Cl (stereo not drawn),0% (inactive)
3,Cc1nnc(NCc2cccc(Cl)c2)c2ccccc12,8.75% (inactive)
4,O=C(Nc1ccc(C(F)(F)F)c(C(F)(F)F)c1)c1cc(Cl)ccc1O,62% (inactive)
5,Cc1cccc(NC(=O)c2cc(S(=O)(=O)N(C)c3ccc(F)cc3)ccc2Cl)n1,8.25% (inactive)
6,COc1ccc(OC(C)C(=O)Nc2ccc(Cl)cc2C)cc1 (stereo not drawn),11.2% (inactive)
7,Cc1cc(NCC(C)C)c2[nH]nc(-c3ccccc3)c2n1,0.75% (inactive)
8,O=C(C(Cc1c[nH]c2ccccc12)NS(=O)(=O)c1ccc(Cl)cc1)N1CCCCC1 (stereo not drawn),4% (inactive)
9,CC(=O)NCC1CN(c2ccc(-c3ccc(CNCc4cn[nH]n4)cc3)c(F)c2)C(=O)O1 (stereo not drawn),0% (inactive)
10,CNC(=O)C1Cc2c([nH]c3cc(Cl)ccc23)C2(CCN(CCc3ccccc3)CC2)N1 (stereo not drawn),0% (inactive)
11,CN(C)c1cc(NC(=O)Nc2ccccc2)c2ccccc2n1,0.75% (inactive)
12,NS(=O)(=O)c1cccc(-c2ccc3ncc(N4CCOCC4)nc3c2)c1,0% (inactive)
13,CC(=O)Oc1ccccc1C(=O)Nc1ncc([N+](=O)[O-])s1,14% (inactive)
14,N#Cc1ccc(-c2cnc(N)c(-c3ccc(C(N)=O)cc3)n2)cc1,9% (inactive)
15,CC(C)(C)n1nc(-c2ccccc2)c2c(N)ncnc21,9% (inactive)
16,COc1ccccc1OCCCCn1c(C2CC2)nc2ccccc21,9.25% (inactive)
17,CCCCc1ccc(C(=O)Nc2nccc3ccccc23)nc1,1% (inactive)
18,O=C(NC1CC1)c1ccc(N2CCC(Cc3ccccc3)CC2)nc1,19.8% (inactive)
19,COc1ccc(N(CCc2cccc(C)n2)C(C)=O)cc1,1.25% (inactive)
